High-throughput results (PubChem)
VP16 counter = Gal4-VP16 reporter inhibition counter-screen; Drosophila S2 Gal4-VP16 UAS-luciferase, luminescence, 20 h; Potency, µM (highest dose often 53.6 µM), usual class: inhibitors; 310,000 compounds, 3.5% hits; AID 2546;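 further: Gal4-VP16 expression switched on by copper sulfate through the metallothionein promoter; nearly all actives have a fitted effect of over 50% in size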
BRCA1 expr act = activators of BRCA1 expression | 380,000 compounds, 1.1% hits | Potency, µM (titrated, usually from 46.1 µM), hits mostly activators | MCF7-BRCA1-FFLuc reporter, luminescence, 48 h; response scale: scaled: vehicle 0%, 10 µM genistein 100% | AID 624202; further: nearly all actives have a fitted effect of over 80% in size
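Cells: MCF7-BRCA1-FFLuc, 2000/well. Exposure: 48 h, 37 °C, 5% CO2. Read: luminescence, 15 min post-substrate. Controls: genistein 10 microM (maximal activation), DMSO (neutral).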
p53 reactivator = mutant p53 re-activation in reporter cells; H1299 p53-A138V BP100-luciferase reporter, luminescence, 24 h; Potency, µM (doses to about 92.2 µM), actives largely listed as activators; 320,000 compounds, 0.063% hits; further: nearly all actives have a fitted effect of over 45% in size
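H1299 (p53-null), stable ts p53-A138V + BP100-Luc; 1000 cells/well, Opti-MEM/10% FBS; cpd 4 pt, 1:5; 24 h, 37 deg C, 5% CO2; detection reagent 10 min RT; luminescence.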
Giardia kill = kills Giardia lamblia | 340,000 compounds, 0.15% hits | Giardia lamblia trophozoite viability | activity change, % at 7.66 µM, hits read low | AID 540267; in the data active means activity change below about -80%; inconclusive means between about -30% and that limit;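 further: parasites exposed to compound for two days anaerobically before the ATP read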
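Anaerobic 48 hrs incubation at 37 deg C of 100 trophozoites/well with test compounds; ATPLite 1-Step luminescence, 15-30 min RT, reports cellular ATP as viability.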
ELG1 repair inh = ELG1-dependent DNA repair inhibition; Potency, µM (doses to about 46.1 µM), usual class: inhibitors; AID 504467; 330,000 compounds, 2.3% hits; HEK293T ELG1-luciferase reporter, luminescence, 16 h; DNA damage induced by 5-fluorouridine; further: nearly all actives have a fitted effect of over 55% in size
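5-Fluorouridine DNA damage + compound/DMSO, 2,000 cells/well, 16 h, 37 °C/5% CO2. ONE-Glo, 30 min RT, luminescence. Readout = decrease in reporter signal.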
RORgamma inh = blocks mouse ROR gamma transcriptional activity; Potency, µM (top dose mostly 53.6 µM), actives largely listed as inhibitors; 310,000 compounds, 5.4% hits; AID 2551; P51450; Drosophila S2 Gal4-RORgamma UAS-luciferase reporter, 20 h; further: nearly all actives have a fitted effect of over 60% in size
Target sequence (P51450 whole entry, looked up, the tested form may be a part): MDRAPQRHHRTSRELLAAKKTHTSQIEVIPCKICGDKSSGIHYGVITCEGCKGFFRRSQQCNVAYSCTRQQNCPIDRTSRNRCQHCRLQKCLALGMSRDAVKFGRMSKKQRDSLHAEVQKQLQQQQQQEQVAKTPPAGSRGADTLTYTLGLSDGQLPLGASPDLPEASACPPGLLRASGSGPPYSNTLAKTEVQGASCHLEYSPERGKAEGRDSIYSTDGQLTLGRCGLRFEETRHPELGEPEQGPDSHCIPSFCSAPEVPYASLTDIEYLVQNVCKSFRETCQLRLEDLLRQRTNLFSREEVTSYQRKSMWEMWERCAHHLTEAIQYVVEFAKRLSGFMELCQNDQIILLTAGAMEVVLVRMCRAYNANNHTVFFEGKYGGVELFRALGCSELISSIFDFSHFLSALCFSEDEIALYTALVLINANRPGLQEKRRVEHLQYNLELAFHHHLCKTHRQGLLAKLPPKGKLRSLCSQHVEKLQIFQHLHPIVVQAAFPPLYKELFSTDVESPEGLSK
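Stable Schneider cell line, Gal4 DNA-binding domain fused to ROR gamma, UAS-luciferase. Cmpd 1 hr RT → CuSO4 700 uM final → 20 hr RT → luciferase reagent 10 min → luminescence.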
Numbers stand for hits; – = inactive; ? = inconclusive; · = no result shown; [ ] = another dose, or the depositor's remark. Rows were chosen to be rich in hits. Some 7.6% of all compounds tested hit in one or more screens of this group. Unless noted, the call rests on the fitted dose curve; in most records, active means well fitted curve in the direction sought with a large enough effect; inconclusive means small, poorly fitted or top-dose-only effect, or another doubt; inactive means no such curve, though single readings can be large; an effect the other way counts as inactive or inconclusive.

SMILES | VP16 counter | BRCA1 expr act | p53 reactivator | Giardia kill | ELG1 repair inh | RORgamma inh
Cc1ccc2cc(CN(Cc3ccco3)C(=O)c3ccccc3)c(=O)[nH]c2c1C | – | – | – | – | – | –
CC(=O)Nc1ccc(S(=O)(=O)Oc2ccccc2N2CCCCC2)cc1 | ? | – | – | – | 8.2µM | ?
CC(C)(C)OC(=O)CNC(=O)c1nc[nH]c1C(=O)NCc1ccccc1 | ? | – | – | – | – | 7.1µM
CCN1CCN(Cc2ccc(NC(=O)c3cc(NC(=O)c4cncc(-c5ccc(C#N)cc5)c4)cc(OC)c3)cc2C(F)(F)F)CC1 | 3.55µM | – | – | – | – | 2.82µM
Cc1nc(C)c(-c2ccc(SCc3ccc([N+](=O)[O-])cc3)nn2)s1 | – | – | – | – | ? | –
CCN1CCCC(OC(=O)c2cc(-c3ccccc3Cl)nc3ccccc23)C1 (configuration not stated) | – | – | – | – | – | –
Cc1ccc(S(=O)(=O)/N=C2/NC(=O)/C(=C/c3ccc(Br)o3)S2)cc1 | – | – | – | – | – | –
Cc1ccc2c(c1C)OC(=O)CC2(C)C | – | – | – | – | – | –
COc1cccc2c(=O)c(C(=O)NCCc3ccccc3)c[nH]c12 | · | 10µM | · | – | · | ·
CC1=C(C(=O)N2CCCCCC2)CC(CC(=O)NCCN2CCOCC2)C(=O)N1Cc1ccccc1 (configuration not stated) | · | – | · | · | · | ·
COCCCNC(=O)CCc1c(C)nc2cc(-c3ccc(Cl)cc3)nn2c1C | · | – | · | · | · | ·
Cc1ccsc1CCNC(=O)C1CCC(=O)N(CCc2cccc(F)c2)C1 (configuration not stated) | ? | 7.94µM | ? | – | ? | –
Cc1cccc(NC(=O)/C=C/c2ccc([N+](=O)[O-])s2)c1 | 3.2µM | – | – | – | ? | 6.3µM
CCCc1cc(C(=O)NC2CCCCC2)no1 | – | ? | – | – | ? | –
COc1ccc(NC(=S)N2CCCC2)cc1 | – | – | – | – | – | –
N#C/C(=N\Nc1ccccc1)C(=N)N1CCCCCC1 | ? | 2.5µM | – | – | ? | –
O=C(NN=C1C2CC3CC(C2)CC1C3)c1cccs1 | – | – | ? | – | ? | –
CCCCC(=O)Nc1ccc2c(c1)oc1ccccc12 | – | – | ? | – | ? | –
CNC(=S)NN=C(C)c1ccc(OC)cc1O | · | – | · | – | · | ·
COc1ccc(NC(=S)N/N=C2/CCCc3c(C)cc(C)cc32)cc1 | ? | – | – | – | – | 2.8µM
Cc1csc(NC(=O)c2ccc(S(=O)(=O)N3CCCC3)cc2)n1 | – | – | – | – | – | –
O=C(Nc1nnc(-c2ccc3c(c2)CCCC3)o1)c1ccc(Cl)cc1Cl | 1.58µM | – | – | – | – | 1.58µM
COc1ccccc1N1CCN(C2CCCN(C(=O)c3cccc(-c4ccco4)c3)C2)CC1 (configuration not stated) | – | – | – | – | 23.1µM | –
CCn1c(NCc2cc(OC)ccc2OC)nc2ccccc21 | – | – | ? | – | ? | –
CCOc1ccccc1/C=N/n1c(COc2ccccc2)n[nH]c1=S | ? | – | – | – | – | 4.5µM
SMILES | VP16 counter | BRCA1 expr act | p53 reactivator | Giardia kill | ELG1 repair inh | RORgamma inh
CCN(C(=O)COc1cc(=O)n(CC)c2ccccc12)c1cc(Cl)ccc1OC | – | – | – | – | 20.6µM | –
Cc1ccc(C)c(NC(=O)c2ccccc2NS(=O)(=O)c2cc([N+](=O)[O-])ccc2C)c1 | 14µM | – | – | – | ? | ?
Oc1cccc(NC(=S)N=Nc2c(O)[nH]c3ccc(Br)cc23)c1 | – | – | – | – | ? | –
COc1cc(OC)c(N(C)S(=O)(=O)c2cccc(C(=O)Nc3nc(C)cs3)c2)cc1Cl | · | – | – | – | 18µM | ·
Cc1ccc(-n2c(N)c(-c3nc4ccccc4n3C)sc2=S)cc1 | ? | – | ? | – | ? | 5.01µM
Cn1nc(-c2ccc(F)cc2)nc2c(=O)n(C)c(=O)nc1-2 | · | – | · | -89 | · | ·
C/C(=N/NS(=O)(=O)c1ccc(C)cc1)c1ccc2c(c1)OCO2 | – | – | – | – | – | –
Cc1c(Cl)cccc1NC(=S)N(CCN(C)C)C(C)c1ccccn1 (configuration not stated) | ? | – | – | – | – | 13µM
CN(C(=O)CSc1nc2ccccc2s1)c1c(N)n(Cc2ccccc2)c(=O)[nH]c1=O | – | – | – | – | – | –
CCc1cc(=O)oc2cc(OCC(=O)N3CCc4ccccc43)ccc12 | – | · | – | · | – | –
COC(=O)CNc1nc(-c2ccncc2)nc2ccccc12 | – | – | – | – | ? | –
Oc1c(Cl)cc(Cl)cc1/C=N/c1nccs1 | ? | – | ? | – | – | 13µM
O=C(O)c1cc(C2CC2)nn1-c1ccccc1 | – | – | – | – | – | –
O=C(NNC1=C(C(=O)C(F)(F)F)CCC1)c1ccc(Cl)cc1 | ? | – | ? | – | ? | 11µM
Cc1ccc(N2CN(CCC3=CCCCC3)CNC2=S)cc1 | 6.31µM | – | – | – | ? | 0.562µM
C[C@@H](NC(=O)C1(c2ccccc2)CCN(C(=O)OC(C)(C)C)CC1)C(=O)N[C@@H](Cc1ccccc1)C(=O)O | – | – | – | – | – | –
COc1cccc(NC(=S)NC(=O)Cc2ccccc2)c1 | · | – | · | – | · | ·
COc1cc(C2C=C(C34CC5CC(CC(C5)C3)C4)NC(=S)N2)cc(OC)c1OC (configuration not stated) | 0.79µM | – | – | – | 23µM | 1µM
CCOC(=O)c1cccc(Nc2nc(-c3cccnc3)nc3ccccc23)c1 | ? | – | – | – | 9.2µM | ?
Cc1ccc(CNc2nc(NCc3ccccc3)nc3ccsc23)c(C)c1 | · | – | · | · | · | ·
Cc1cccc(NC(=O)Cn2nnc(-c3ccc(CN4CCCC4)cc3)n2)c1C | – | – | – | – | ? | –
CCC1=NC(c2ccc(OC)cc2)N(O)C1(C)C (configuration not stated) | – | – | – | – | – | –
CCS(=O)(=O)N1CCN(c2cccc(C)c2C)CC1 | – | – | – | – | – | –
O=C(Nc1ccc(C(F)(F)F)cc1)c1ccc2nc[nH]c2c1 | – | – | – | – | ? | –
